Compound activity from PubChem.
In the library only some 7.2% were active in any assay of this set; here they are far more common.
Lassa entry inh: qHTS for Inhibitors of binding or entry into cells for Lassa Virus; Lassa virus pseudotype entry inhibition, cell reporter; Potency, µM (doses to about 37.9 µM), for the others: at the highest dose activity change, negative = inhibition, hits mostly inhibitors; actives 1.2% (n = 300,000); AID 540256, 2011; calls by dose curve; tested in HEK293 cells; further: nearly all actives have a fitted effect of over 50% in size
HCV inhibitor: qHTS Assay for Inhibitors of Hepatitis C Virus (HCV); Huh7.5.1 HCVcc-Cre infection, luciferase reporter, 44 h; Potency, µM (doses to about 41.8 µM), for the others: at the top dose activity change, negative = inhibition, most hits filed as inhibitors; actives 3.4% (n = 340,000); AID 651820, 2012
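Cells seeded at 1,000/well and cultured 4 h, then compounds added followed by HCVcc-Cre virus (~0.5 moi). After 44 h further culture, luciferase substrate was added, plates held 15 min at room temperature, and luminescence read for 15 sec.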
Sm TGR inh: qHTS Assay for the Inhibitors of Schistosoma Mansoni Peroxiredoxins; purified TGR, DTNB reduction, TNB absorbance 405 nm; actives 3% (n = 360,000); Potency, µM (top dose mostly 114 µM), for the others: top-dose activity change, negative = inhibition, actives largely listed as inhibitors; AID 485364, 2010; further: nearly all actives have a fitted effect of over 60% in size
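TGR 20 nM + NADPH 100 uM (dispensed conc.), cpd preinc 15 min RT; start with NADPH (500 uM addition) then DTNB (15 mM addition). Kinetic TNB absorbance, 405 nm filter. Four-parameter Hill fit across titration.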
RE007 growth inh: qHTS Assay for Inhibitors of the HIV-1 protein Vpr; S. pombe RE007 Vpr strain, BacTiter-Glo ATP luminescence, 24 h; Potency, µM (series often up to 92.2 µM), without a hit: at the top dose activity change, negative = less growth, most hits filed as inhibitors; actives 0.21% (n = 360,000); active means well fitted falling curve with a large enough effect; inconclusive means small, poorly fitted or top-dose-only effect; inactive means no such curve, though single readings can be large or run the other way; further: nearly all actives have a fitted effect of over 50% in size
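Fission yeast RE007 carrying one integrated HIV-1 vpr copy, seeded at OD 0.01 in PMG+AL medium with 23 nL pinned compound. Grown 24 h at 30 degrees; viability read by BacTiter-Glo luminescence after 5 min.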
FMDV antiviral: High Throughput Screening for Foot and Mouth Disease Virus Antivirals; actives 1.2% (n = 410,000); Potency, µM (doses to about 57.9 µM), without a hit: at the highest dose activity change, negative = inhibition, most hits filed as inhibitors; FMDV antiviral cell-based qHTS; AID 1159524, 2015; calls by dose curve; tested in HEK293T cells; further: read-out not given here; nearly all actives have a fitted effect of over 45% in size
Marburg entry inh: qHTS for inhibitors of binding or entry into cells for Marburg Virus; Marburg virus pseudotyped entry inhibition, cell reporter; AID 540276, 2011; Potency, µM (series often up to 37.8 µM), for the others: at the highest dose activity change, negative = inhibition, most hits filed as inhibitors; actives 1.8% (n = 300,000); calls by dose curve; tested in HEK293 cells
* marks the source's active call; other numbers are inactive results; ? = inconclusive; nt = no result shown; ! = not confirmed by another sample; [ ] = another dose, or the depositor's remark. Unless noted, the call rests on the fitted dose curve; in most records, active means well fitted curve in the direction sought with a large enough effect; inconclusive means small, poorly fitted or top-dose-only effect, or another doubt; inactive means no such curve, though single readings can be large; an effect the other way counts as inactive or inconclusive. On the % scale 0 is the no-effect control and ±100 the full control effect; potency means the concentration at half of the fitted maximal effect.

SMILES	Lassa entry inh	HCV inhibitor	Sm TGR inh	RE007 growth inh	FMDV antiviral	Marburg entry inh
CSc1nc(N)nc2c1ncn2CC(=O)NCC(c1ccccc1)c1ccccc1	nt	?	nt	2%	?	nt
Cc1cccc(C)c1NC(=O)c1sc(-n2nc(C)c(Cc3ccc4c(c3)OCO4)c2C)nc1C	2%[46.1 µM]	nt	-1%	nt	-5%	-15%[46.1 µM]
CCOc1cc(CNc2ccc(Br)cc2)cc(Br)c1OCC(=O)NC(C)(C)C	-10%	?	4%	2%	?	-20%
CCN(CC)C(=O)Oc1cc2c(-c3cc4cccc(OC)c4o3)cc(=O)oc2cc1C	?	6.3µM*	-2%	7%	-15%	26%[46.1 µM]
COc1ccc2c(c1)OC(C)CN(CCNC(=O)c1csc(-c3cccs3)n1)C2 (stereo unspecified)	nt	nt	nt	nt	-3%	nt
COc1cc(NC(=S)NCc2cccnc2)cc(OC)c1	16%	-5%	?	0%	44%	7%
CCOc1ccc(C(C)=O)cc1COC(=O)c1cccnc1SC	-4%	-23%	-3%	-4%	-12%	25%[46.1 µM]
COC(=O)CC=C[C@@H](C)[C@@H](C=NOC[C@@H](O)COCc1ccco1)NS(=O)(=O)c1ccc(C)cc1	nt	nt	nt	nt	nt	21%[14.2 µM]
CCn1c(SCC(=O)N/N=C/C(C)=C/c2ccco2)nnc1-c1ccccc1	-5%	-1%	?	4%	4%	-4%
CC(C)c1ccc(C2Sc3ccccc3NC3=C2C(=O)c2ccccc23)cc1 (stereo unspecified)	18%[46.1 µM]	nt	1%	nt	7.9µM*	?
CC(CCc1ccco1)N(C)S(=O)(=O)c1csc(C(N)=O)c1 (stereo unspecified)	3%[46.1 µM]	-6%	-8%	-15%	-7%	-3%[46.1 µM]
O=C(NCc1ccco1)c1scc2c1OCCO2	-18%	3%	35µM*	-2%	-10%	?
Cc1ccc(C)c(S(=O)(=O)N2CCN(C(=O)C3CCN(c4ncnc5sc(C)c(C)c45)CC3)CC2)c1	?	11µM*	-2%	6%	?	?
Cc1ccc(-c2cc(N)n(Cc3ccc(Cl)cc3)n2)cc1	-15%	10µM*	0%	-20%	-15%	?
CCc1cccc(CC)c1NC(=O)COC(=O)CC1c2ccccc2CCN1S(=O)(=O)c1ccccc1 (stereo unspecified)	-3%	7.1µM*	-8%	14%	-27%	?
CCCn1c2c(c(O)c(C(=O)NCCCN(CC)CC)c1=O)CCCC2	-17%	?	-19%	7%	-28%	10µM*
CC(=O)Nc1ccc(-c2csc(NC(=O)Cc3cccc(F)c3)n2)cc1	?	7.9µM*	3%	4%	-3%	?
Cc1ccccc1S(=O)(=O)Cc1ccc(C(=O)N2CCN(c3ccc(F)cc3)CC2)o1	?	?	-15%	12%	?	?
COC(=O)c1[nH]c2ccc(Cl)cc2c1NC(=O)CN1CCc2cc(OC)c(OC)cc2C1	?	?	-22%	22%	?	?
Cc1ccc(-c2nn3c(C)nnc3s2)cc1NC(=O)c1ccc(Br)o1	nt	10%	50µM*	2%	-24%	nt
CCc1ccc(-c2nc(CS(=O)CC(=O)NCc3ccccc3)c(C)o2)cc1 (stereo unspecified)	nt	-20%	8.9µM*	15%	2%	nt
COc1ccc(NC(=O)c2oc3ccc(S(=O)(=O)N(C)C4CCCCC4)cc3c2C)cc1Cl	12%[46.1 µM]	nt	-1%	nt	-19%	nt
COc1ccccc1NC(=O)C1CCCN(c2nnc(C)c3c(C)n(-c4ccccc4)nc23)C1 (stereo unspecified)	1%[46.1 µM]	nt	-1%	nt	-19%	nt
Cc1cc(F)ccc1NC(=O)CCS(=O)(=O)c1cc2c3c(c1)CCN3C(=O)CC2	19%[46.1 µM]	nt	10%	nt	1%	nt
Cc1ccccc1NS(=O)(=O)c1cc(C(=O)Nc2cccc([N+](=O)[O-])c2)ccc1C	11µM*	?	-10%	-2%	-71%	?
SMILES	Lassa entry inh	HCV inhibitor	Sm TGR inh	RE007 growth inh	FMDV antiviral	Marburg entry inh
COc1cccc(/C=N/Nc2ncccc2[N+](=O)[O-])c1OC	?	-10%	-3%	?	7.1µM*	1.6µM*
O=C(C1=C[C@@H]2[C@H]3C(=O)N(c4ccccc4)C(=O)[C@H]3[C@@H](C(=O)c3ccc(Cl)cc3)N2C=C1)c1ccccc1	3%	-2%	14µM*	nt	nt	-42%
COc1ccccc1N1C(=O)C=C(Sc2nc(C)cc(C)n2)C1=O	13%	22%	1µM*	9%	?	-23%[46.1 µM]
CC(C)C[C@@H]1NC(=O)[C@H](Cc2ccccc2)N(C)C(=O)[C@H](C)NC(=O)c2ccccc2NC(=O)[C@H](Cc2ccc(O)cc2)N(C)C1=O	nt	8.9µM*	-2%	-4%	-16%	nt
O=C(Nc1ccc(Cl)cc1C(=O)Nc1ccncc1)c1ccco1	-13%	11µM*	40µM*	-11%	-20%	?
COc1cccc(C2c3c(oc4ccccc4c3=O)C(=O)N2CCCN2CCOCC2)c1OC (stereo unspecified)	4%	8%	nt	-9%	-20%	11%[46.1 µM]
CCCCNC(=O)CSc1nc2ccccc2c(=O)n1CC1COc2ccccc2O1 (stereo unspecified)	-1%	2.8µM*	5%	13%[3.69 µM]	0%	-2%
Cc1cc(N2CCN(C(=O)c3ccoc3)CC2)n2nc(-c3ccccc3)cc2n1	nt	nt	nt	-20%	?	nt
COc1ccc(Nc2nc(OC)nc(N3CCOCC3)n2)cc1	nt	0%	9%	-1%	-1%	nt
CCOc1ncccc1C(=O)OCC(=O)Nc1ccc(-c2nc3ccc(C)cc3s2)cc1	?	-25%	2%	5%	-5%	13µM*
c1ccc(Nc2nc(N3CCCCC3)nc(N3CCNCC3)n2)cc1	?	?	1%	7%	nt	7.3µM*
Cc1noc(C)c1-c1ccc2ncnc(N3CCN(C)CC3)c2c1	nt	nt	nt	nt	-4%	nt
CC(=O)NC1C(O)C[C@@](O)(C(=O)O)OC1[C@@H](O)C(O)CO (stereo partly specified)	nt	nt	nt	nt	2%	nt
Cc1oc(-c2ccc(Cl)cc2)nc1CS(=O)CC(=O)NCc1ccccn1 (stereo unspecified)	nt	-2%	40µM*	-1%	-11%	nt
CCN(CC)c1ccc(/C=C(\C#N)C(=O)NCc2ccco2)cc1	nt	-28%	-16%	nt	nt	nt
OC[C@H]1NC[C@@H](O)[C@@H](O)[C@H]1O	nt	nt	nt	nt	-14%	nt
CCCCn1c(C)c(C(=O)OCC)c2c(CN3CCOCC3)c(O)ccc21	?	25µM*	40µM*	0%	-16%	?
CCCC(=O)Nc1ccc(-c2csc(N/N=C\c3ccncc3)n2)cc1	?	?	18µM*	3%	-11%	?
Cc1ccc(C(C)C)c(OCCN)c1	-22%	-11%	9%	11%	-1%	?
CCOC(=O)c1c(C)n(C)c2ccc(OCC(O)CN3CCN(C)CC3)cc12 (stereo unspecified)	nt	-9%	2%	-12%	-29%	-1%
Cc1nc2sccn2c1CN1CCC2(CC1)CC2C(=O)Nc1ccc2c(c1)OCO2 (stereo unspecified)	nt	nt	nt	nt	-6%	nt
O=C(/C=C/Nc1ccccc1Br)c1ccccn1	1.1µM*	-9%	0%	-25%	2.2µM*	?
